What all share (parameters): species or system human, MV4-11 + K-562 + COLO205 + SK-N-BE2 + OVCAR-8
The test system of one assay is DDR1. The note with it: read-out: apparent Kd, n = 1.
For a further assay, the system named is JAK2. The note with it: read-out: apparent Kd; compound concentrations:100 nM and 1000 nM (sheet 'Samples'); n = 1.
Another assay concerns PIK3CA. Conditions: read-out: apparent Kd; compound concentrations:100 nM and 1000 nM (sheet 'Samples'); n = 1.
The subject of another assay is PIK3CD. Conditions: read-out: apparent Kd, n = 1.
For another assay, the system named is RET. The note with it: read-out: apparent Kd, n = 1.
For the next assay, the system named is CSNK2A1;CSNK2A3. Conditions: read-out: apparent Kd; compound concentrations: 100 nM and 1000 nM (sheet 'Samples'), CATDS: 0.129612529480612; n = 1.
The next assay deals with CSNK2A2. The note with it: read-out: apparent Kd, compound concentrations: 100 nM and 1000 nM (sheet 'Samples'), n = 1.
The subject of the next assay is FYN. The note with it: read-out: apparent Kd; compound concentrations: 100 nM and 1000 nM (sheet 'Samples'), CATDS: 8.5832491833895103E-2; n = 1.
Another assay concerns PRKD1. The note with it: read-out: apparent Kd; compound concentrations: 100 nM and 1000 nM (sheet 'Samples'), CATDS: 0.12301509267520799; n = 1.
Another assay relates to PRKD2. The note with it: read-out: apparent Kd, n = 1.
For a further assay, the system named is PRKD3. The note with it: read-out: apparent Kd; compound concentrations: 100 nM and 1000 nM (sheet 'Samples'), CATDS: 0.165514181456969; n = 1.
For another assay, the system named is DCTPP1. The note with it: read-out: apparent Kd; compound concentrations:100 nM and 1000 nM (sheet 'Samples'); n = 1.
For another assay, the system named is MAPK14. The note with it: read-out: apparent Kd, n = 1.
For another assay, the system named is MAPK6. Conditions: read-out: apparent Kd; compound concentrations:100 nM and 1000 nM (sheet 'Samples'); n = 1.
The next assay has as its system NTRK1. The note with it: read-out: apparent Kd; compound concentrations:100 nM and 1000 nM (sheet 'Samples'); n = 1.
The subject of a further assay is NUAK1. Conditions: read-out: apparent Kd; compound concentrations:100 nM and 1000 nM (sheet 'Samples'); n = 1.
Another assay has as its system PHKG2. The note with it: read-out: apparent Kd; compound concentrations:100 nM and 1000 nM (sheet 'Samples'); n = 1.
The next assay relates to NLK. Conditions: read-out: apparent Kd; compound concentrations:100 nM and 1000 nM (sheet 'Samples'); n = 1.
A further assay concerns PDXK. The note with it: read-out: apparent Kd; compound concentrations:100 nM and 1000 nM (sheet 'Samples'); n = 1.
The subject of a further assay is PIK3C3. The note with it: read-out: apparent Kd; compound concentrations:100 nM and 1000 nM (sheet 'Samples'); n = 1.
For the next assay, the system named is PIK3CB. Conditions: read-out: apparent Kd; compound concentrations:100 nM and 1000 nM (sheet 'Samples'); n = 1.
A further assay relates to DDR2. Conditions: read-out: apparent Kd; compound concentrations: 100 nM and 1000 nM (sheet 'Samples'), CATDS: 0.144406437385246; n = 1.
Another assay has as its system FLT4. Conditions: read-out: apparent Kd, compound concentrations: 100 nM and 1000 nM (sheet 'Samples'), n = 1.
The next assay has as its system PDGFRB. Conditions: read-out: apparent Kd; compound concentrations: 100 nM and 1000 nM (sheet 'Samples'), CATDS: 0.14329981050248; n = 1.
In a further assay the test system is CSNK1D. Conditions: read-out: apparent Kd; compound concentrations:100 nM and 1000 nM (sheet 'Samples'); n = 1.
The subject of another assay is CSNK1E. The note with it: read-out: apparent Kd; compound concentrations:100 nM and 1000 nM (sheet 'Samples'); n = 1.
The test system of another assay is MAPKAPK2. The note with it: read-out: apparent Kd; compound concentrations:100 nM and 1000 nM (sheet 'Samples'); n = 1.
A further assay relates to PKN3. The note with it: read-out: apparent Kd; compound concentrations:100 nM and 1000 nM (sheet 'Samples'); n = 1.
The next assay deals with T1, DJA1.
T1 construct: gene DNAJA1
Conditions: read-out: apparent Kd; compound concentrations: 100 nM and 1000 nM (sheet 'Samples'), CATDS: 0.455945316982168; n = 1.

The next assay concerns NQO2. Conditions: read-out: apparent Kd; compound concentrations: 100 nM and 1000 nM (sheet 'Samples'), CATDS: 0.17633941136765999; n = 1.
The mark [1] stands for this setting: compound concentrations:100 nM and 1000 nM (sheet 'Samples').

Where two headings read alike, the source gives them in different places.

With `CN1CCN(CCNc2nc3cc(Oc4ccc(NC(=O)Nc5cc(C(F)(F)F)ccc5F)cc4)ccc3[nH]2)CC1.CN1CCN(CCNc2nc3cc(Oc4ccc(NC(=O)Nc5cc(C(F)(F)F)ccc5F)cc4)ccc3[nH]2)CC1.Cl.Cl` [GW768504A], the potency estimated from few doses in the assay on DDR1 (setting [1]) was 584 nM; in the assay with JAK2, 634 nM; in the assay on PIK3CA, 230 nM; in the assay on PIK3CD (setting [1]) it was 97.4 nM; in the assay on RET (setting [1]), 1080 nM.

For `Cc1cccc(-c2nc(Nc3ccc4[nH]nnc4c3)c3ccccc3n2)n1` [GW867587X], the potency estimated from few doses in the assay with CSNK2A1;CSNK2A3 was 199 nM; in the assay with CSNK2A2 (CATDS: 0.107908062412964), 369 nM; with FYN it was 1180 nM; with PIK3CD (compound concentrations: 100 nM and 1000 nM (sheet 'Samples'), CATDS: 0.50363081174980595), 13.2 nM; in the assay with PRKD1 it was 233 nM; in the assay with PRKD2 (compound concentrations: 100 nM and 1000 nM (sheet 'Samples'), CATDS: 0.237501197916752), 47 nM. Further, the potency estimated from few doses with PRKD3 was 103 nM.

In the case of `NCC1CNC(=O)c2cc3ccc(C(=O)Nc4cccnc4)cc3n2C1` (stereo not shown) [BI00614644], the potency estimated from few doses in the assay with DCTPP1 is 1830 nM; in the assay on MAPK14 (setting [1]), 1320 nM; in the assay on MAPK6, 1330 nM; with NTRK1, 1520 nM; in the assay on NUAK1, 1090 nM; with PHKG2, 1110 nM. In the assay on PRKD2 (setting [1]), the potency estimated from few doses was 950 nM.

In the case of `O=c1cc(N2CCOCC2)nc2n(Cc3cccc(Cl)c3Cl)c(C3CC3)nn12` [GSK2358994A], the potency estimated from few doses is 1200 nM with DCTPP1; 2260 nM in the assay on NLK; 1950 nM with PDXK; 9.02 nM in the assay with PIK3C3; 3.64 nM in the assay with PIK3CB; 14.2 nM with PIK3CD (setting [1]).

For `Cc1c2ccc(N(C)c3ccnc(Nc4cccc(S(N)(=O)=O)c4)n3)cc2nn1C.Cl` [GW771127A], the potency estimated from few doses was 397 nM in the assay with DDR1 (compound concentrations: 100 nM and 1000 nM (sheet 'Samples'), CATDS: 0.23686059185109401); 1670 nM in the assay with DDR2; 51.7 nM with FLT4 (CATDS: 0.67629550242263303); 1720 nM in the assay with PDGFRB; 746 nM in the assay with RET (compound concentrations: 100 nM and 1000 nM (sheet 'Samples'), CATDS: 0.185315990587263).

Take `Cc1cccc2c(-c3ccncc3)c(-c3ccc(F)cc3)nn12.Cl` [GW461487A]: the potency estimated from few doses in the assay on CSNK1D is 605 nM; in the assay on CSNK1E, 879 nM; in the assay with MAPK14 (compound concentrations: 100 nM and 1000 nM (sheet 'Samples'), CATDS: 0.14248163391639501), 940 nM; in the assay on MAPKAPK2, 565 nM; in the assay on PIK3CD (setting [1]), 152 nM; in the assay on PKN3, 1420 nM.

In the case of `CCS(=O)(=O)c1ccc(OC)c(Nc2ncc(-c3ccc(F)cc3)o2)c1.Cl` [GW591947A], the potency estimated from few doses in the assay on CSNK2A2 (CATDS: 0.17401411869460601) is 1860 nM; in the assay with DJA1, 131 nM; in the assay on FLT4 (CATDS: 0.41854797783311298), 152 nM; with NQO2, 1750 nM.

These data come from publication PMC11062922 (Nature Chemical Biology, 2023).
